This excerpt belongs to a sample that is enriched for the strongest signals.
Key:
Assay in all cases: glycan array binding signal (z-score within array); higher = stronger binding
Conditions in all cases: glycan notation: IUPAC condensed, linker removed
Fuc(a1-2)Gal(b1-3)GalNAc = molecular target: Fuc(a1-2)Gal(b1-3)GalNAc
Summary of the method: (§1)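 Arrays were curated from the Consortium for Functional Glycomics database, 3228 in total, and kept only where the protein sequence was available. Binding is expressed as a within-array Z-score. This score was averaged across arrays of the same protein sequence at different concentrations or buffers and across linkers, and negative values can be read as non-binding.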

[1] = molecular target: Fuc(a1-2)Gal(b1-3)GalNAc(a1-3)[Fuc(a1-2)]Gal(b1-4)GlcNAc
Summary of the method: as §1

Fuc(a1-2)Gal(b1-4)GlcNAc = molecular target: Fuc(a1-2)Gal(b1-4)GlcNAc
Summary of the method: as §1

[2] = molecular target: Fuc(a1-2)Gal(b1-4)GlcNAc(b1-2)Man(a1-3)[Fuc(a1-2)Gal(b1-4)GlcNAc(b1-2)Man(a1-6)]Man(b1-4)GlcNAc(b1-4)[Fuc(a1-6)]GlcNAc
Summary of the method: as §1

[3] = molecular target: Fuc(a1-2)Gal(b1-4)[Fuc(a1-3)]GlcNAc
Summary of the method: as §1

[4] = molecular target: Fuc(a1-2)Gal(b1-4)[Fuc(a1-3)]GlcNAc(b1-3)Gal(b1-4)[Fuc(a1-3)]GlcNAc(b1-3)Gal(b1-4)[Fuc(a1-3)]GlcNAc
Summary of the method: as §1

Fuc(a1-2)Gal6S(b1-4)Glc = molecular target: Fuc(a1-2)Gal6S(b1-4)Glc
Summary of the method: as §1

[5] = molecular target: Fuc(a1-2)[Gal(a1-3)]Gal(b1-3)GlcNAc(b1-2)Man(a1-3)[Fuc(a1-2)[Gal(a1-3)]Gal(b1-3)GlcNAc(b1-2)Man(a1-6)]Man(b1-4)GlcNAc(b1-4)GlcNAc
Summary of the method: as §1

[6] = molecular target: Fuc(a1-2)[GalNAc(a1-3)]Gal
Summary of the method: as §1

[7] = molecular target: Fuc(a1-2)[GalNAc(a1-3)]Gal(b1-3)GlcNAc(b1-3)GalNAc
Summary of the method: as §1

[8] = molecular target: Fuc(a1-2)[GalNAc(a1-3)]Gal(b1-4)GlcNAc(b1-3)Gal(b1-4)GlcNAc(b1-3)Gal(b1-4)GlcNAc
Summary of the method: as §1

[9] = molecular target: Fuc(a1-3)[Gal(b1-4)]GlcNAc(b1-4)Gal(b1-4)[Fuc(a1-3)]GlcNAc
Summary of the method: as §1

[10] = molecular target: Fuc(a1-3)[Gal(b1-4)]GlcNAc(b1-6)GalNAc
Summary of the method: as §1

Gal(a1-4)Gal(b1-4)GlcNAc = molecular target: Gal(a1-4)Gal(b1-4)GlcNAc
Summary of the method: as §1

Gal(b1-3)GlcNAc = molecular target: Gal(b1-3)GlcNAc
Summary of the method: as §1

[11] = molecular target: Gal(b1-3)GlcNAc(b1-3)GalNAc
Summary of the method: as §1

Gal(b1-4)Glc6S = molecular target: Gal(b1-4)Glc6S
Summary of the method: as §1

[12] = molecular target: Gal(b1-4)GlcNAc(b1-2)Man(a1-3)[Man(a1-6)]Man(b1-4)GlcNAc(b1-4)GlcNAc
Summary of the method: as §1

Gal(b1-6)Gal = molecular target: Gal(b1-6)Gal
Summary of the method: as §1

[13] = molecular target: Gal3S(b1-3)[Fuc(a1-4)]GlcNAc
Summary of the method: as §1

Gal3S6S(b1-4)GlcNAc = molecular target: Gal3S6S(b1-4)GlcNAc
Summary of the method: as §1

Gal3S6S(b1-4)GlcNAc6S = molecular target: Gal3S6S(b1-4)GlcNAc6S
Summary of the method: as §1

GalNAc(b1-3)GalNAc = molecular target: GalNAc(b1-3)GalNAc
Summary of the method: as §1

[14] = molecular target: Glc(a1-4)Glc(a1-4)Glc(a1-4)Glc
Summary of the method: as §1

Glc(b1-4)Glc = molecular target: Glc(b1-4)Glc
Summary of the method: as §1

[15] = molecular target: GlcNAc(b1-2)[GlcNAc(b1-4)]Man(a1-3)[GlcNAc(b1-2)Man(a1-6)]Man(b1-4)GlcNAc(b1-4)GlcNAc
Summary of the method: as §1

GlcNAc(b1-3)Gal(b1-4)Glc = molecular target: GlcNAc(b1-3)Gal(b1-4)Glc
Summary of the method: as §1

GlcNAc(b1-3)GalNAc = molecular target: GlcNAc(b1-3)GalNAc
Summary of the method: as §1

GlcNAc(b1-3)Man = molecular target: GlcNAc(b1-3)Man
Summary of the method: as §1

[16] = molecular target: GlcNAc(b1-3)[GlcNAc(b1-6)]GalNAc
Summary of the method: as §1

[17] = molecular target: Man(a1-2)Man(a1-6)[Man(a1-3)]Man(a1-6)[Man(a1-2)Man(a1-2)Man(a1-3)]Man(b1-4)GlcNAc(b1-4)GlcNAc
Summary of the method: as §1

Neu5Ac(a2-3)Gal = molecular target: Neu5Ac(a2-3)Gal
Summary of the method: as §1

[18] = molecular target: Neu5Ac(a2-3)Gal(b1-4)[Fuc(a1-3)]GlcNAc(b1-3)Gal(b1-4)[Fuc(a1-3)]GlcNAc(b1-3)Gal(b1-4)[Fuc(a1-3)]GlcNAc
Summary of the method: as §1

[19] = molecular target: Neu5Ac(a2-3)[GalNAc(b1-4)]Gal(b1-4)GlcNAc
Summary of the method: as §1

[20] = molecular target: Neu5Ac(a2-6)Gal(b1-4)GlcNAc
Summary of the method: as §1

[21] = molecular target: Neu5Ac(a2-6)Gal(b1-4)GlcNAc(b1-2)Man(a1-3)[Man(a1-6)]Man(b1-4)GlcNAc(b1-4)GlcNAc
Summary of the method: as §1

[22] = molecular target: Neu5Ac(a2-6)Gal(b1-4)GlcNAc(b1-2)Man(a1-6)[GlcNAc(b1-2)Man(a1-3)]Man(b1-4)GlcNAc(b1-4)GlcNAc
Summary of the method: as §1

[23] = molecular target: Neu5Ac(a2-8)Neu5Ac(a2-3)Gal(b1-3)GalNAc(b1-4)[Neu5Ac(a2-8)Neu5Ac(a2-3)]Gal(b1-4)Glc
Summary of the method: as §1

[24] = molecular target: Neu5Ac9Ac(a2-3)Gal(b1-3)GlcNAc
Summary of the method: as §1

Neu5Gc(a2-3)Gal(b1-4)Glc = molecular target: Neu5Gc(a2-3)Gal(b1-4)Glc
Summary of the method: as §1

B1: PpFlo3 (Pichia pastoris) (protein)
chain: MGSSHHHHHHSSGLVPRGSHMQESGNGTTSDTAYACDIGATPFDGFNATIYQYQASDDNSIQDPVFMSTGYLQRNQLHSTTGVTNPGFNIFTAGVATTTLYGIPNVNYQNMLLELKGYFRADASGNYGLSLRNIDDSAILFFGRETAFECCNENLIPLDEAPTDYSLFTIKEGEASTNPDSYTYTQYLEAGRYYPVRTFFANIRTRAVFNFTMTLPDGSELTDFQNYIFQFGALNQ
glycan array binding signal (z-score) (Fuc(a1-2)Gal(b1-3)GalNAc): -0.256 | glycan array binding signal (z-score) [1]: -0.217 | glycan array binding signal (z-score) (Fuc(a1-2)Gal(b1-4)GlcNAc): -0.242 | glycan array binding signal (z-score) [2]: -0.263 | glycan array binding signal (z-score) [3]: 4.84 | glycan array binding signal (z-score) [4]: 4.32 | glycan array binding signal (z-score) (Fuc(a1-2)Gal6S(b1-4)Glc): -0.279 | glycan array binding signal (z-score) [5]: -0.259 | glycan array binding signal (z-score) [6]: -0.298 | glycan array binding signal (z-score) [7]: -0.014 | glycan array binding signal (z-score) [8]: -0.303 | glycan array binding signal (z-score) [9]: 2.75 | glycan array binding signal (z-score) [10]: -0.238 | glycan array binding signal (z-score) (Gal(a1-4)Gal(b1-4)GlcNAc): -0.139 | glycan array binding signal (z-score) (Gal(b1-3)GlcNAc): -0.201 | glycan array binding signal (z-score) [11]: -0.296 | glycan array binding signal (z-score) (Gal(b1-4)Glc6S): 4.38 | glycan array binding signal (z-score) [12]: -0.233 | glycan array binding signal (z-score) (Gal(b1-6)Gal): -0.281 | glycan array binding signal (z-score) [13]: 5.08 | glycan array binding signal (z-score) (Gal3S6S(b1-4)GlcNAc): -0.27 | glycan array binding signal (z-score) (Gal3S6S(b1-4)GlcNAc6S): -0.269 | glycan array binding signal (z-score) (GalNAc(b1-3)GalNAc): 5.1 | glycan array binding signal (z-score) [14]: -0.242 | glycan array binding signal (z-score) (Glc(b1-4)Glc): -0.246 | glycan array binding signal (z-score) [15]: 4.67 | glycan array binding signal (z-score) (GlcNAc(b1-3)Gal(b1-4)Glc): -0.291 | glycan array binding signal (z-score) (GlcNAc(b1-3)GalNAc): -0.266 | glycan array binding signal (z-score) (GlcNAc(b1-3)Man): 6.76 | glycan array binding signal (z-score) [16]: 1.75 | glycan array binding signal (z-score) [17]: -0.271 | glycan array binding signal (z-score) (Neu5Ac(a2-3)Gal): -0.283 | glycan array binding signal (z-score) [18]: -0.266 | glycan array binding signal (z-score) [19]: -0.272 | glycan array binding signal (z-score) [20]: -0.282 | glycan array binding signal (z-score) [21]: -0.281 | glycan array binding signal (z-score) [22]: 4.82 | glycan array binding signal (z-score) [23]: -0.017 | glycan array binding signal (z-score) [24]: -0.267 | glycan array binding signal (z-score) (Neu5Gc(a2-3)Gal(b1-4)Glc): -0.276

— the supplement of paper PMC8728848
